Inconclusive results are not listed. A call without a number means that no potency is given here. Activity calls are given as the source filed them. Calls come from the whole dose curve.

A short description of the assay: Primary qHTS for inhibitors of MERS-S pseudo-typed particle cell entry (AID 1479149). Note: nearly all actives have a fitted effect of over 60% in size. As to conditions: MERS-S pseudotyped particle entry, luciferase; series mostly up to 57.1 µM.
Take `C[C@@H](O)[C@H](N)C(=O)O`: the Potency result is “inactive”.
Same read-out and setting: in the case of `O=c1cc(CO)occ1O` it was “inactive”; in that of `CC(=O)Oc1ccc2c(c1)CC[C@@H]1[C@@H]2CC[C@]2(C)[C@@H](O)CC[C@@H]12`, “inactive”.
Turning to `O=C(O)c1ccc(OCCCOc2ccc(C(=O)O)cc2)cc1`, the Potency result was “inactive”.
On the same count and under the same terms, the same measure for `COc1ccc2c(c1)c(CC(=O)OCC(=O)O)c(C)n2C(=O)c1ccc(Cl)cc1`: “inactive”.
For the compound `CCCSS/C(CCO)=C(\C)N(C=O)Cc1cnc(C)nc1N`, the Potency result was “inactive”.
As for `CC(C)c1cc2c(cc1S(=O)(=O)O)[C@@]1(C)CCC[C@@](C)(C(=O)O)[C@@H]1CC2`, the Potency result is “inactive”.
`COc1cc(NS(=O)(=O)c2ccc(N)cc2)nc(OC)n1`: the Potency entry is “inactive”.
For `CCOc1ccc2nc(S(N)(=O)=O)sc2c1`, the Potency result was “inactive”.
On the same count and under the same terms, in the case of `C#C[C@]1(O)CC[C@H]2[C@@H]3CCC4=CC(=O)CC[C@@H]4[C@H]3CC[C@@]21C` it was “inactive”; in that of `Nc1nc2ncc(CNc3ccc(C(=O)N[C@@H](CCC(=O)O)C(=O)O)cc3)nc2c(=O)[nH]1`, “inactive”.
With `OC[C@H]1O[C@@H](O[C@@H]2[C@@H](CO)O[C@](O)(CO)[C@H]2O)[C@H](O)[C@@H](O)[C@H]1O`, the Potency entry was “inactive”.
With `O=C(O)CCNC(=O)c1ccccc1`, the Potency entry was “inactive”.
`Cc1ccc(C(=O)Oc2ccc(C(O)CNC(C)(C)C)cc2OC(=O)c2ccc(C)cc2)cc1` (stereo not drawn): the Potency result is “inactive”.
As for `COc1ccc(CN(CCN(C)C)c2ncccn2)cc1`, the Potency result was “inactive”.
Same read-out and setting: the same measure for `CCOC(=O)OC(C)OC(=O)[C@@H]1N2C(=O)[C@@H](NC(=O)[C@H](N)c3ccccc3)[C@H]2SC1(C)C` (stereo partly drawn): “inactive”; for `COc1ccccc1N1CCN(CCCNc2cc(=O)n(C)c(=O)n2C)CC1`: “inactive”.
Regarding `NCCNC(=O)c1ccc(Cl)cn1`, the Potency entry was “inactive”.
Take `OC[C@@H](O)[C@H](O)[C@H](O)[C@@H](O)CO`: the Potency entry is “inactive”.
Same read-out and setting: the same measure for `COCCc1ccc(OCC(O)CNC(C)C)cc1` (stereo not drawn): “inactive”; for `Cc1ccc2c(Cl)cc(Cl)c(O)c2n1`: “inactive”; for `C#C[C@]1(O)CC[C@H]2[C@@H]3CCc4cc(OC)ccc4[C@H]3CC[C@@]21C`: “inactive”.
Still for that read-out and setting: in the case of `CC(=O)O[C@H]1C[C@@H]2CC[C@@H]3[C@H](CC[C@@]4(C)[C@H]3C[C@H]([N+]3(C)CCCCC3)[C@@H]4OC(C)=O)[C@@]2(C)C[C@@H]1N1CCCCC1` it was “inactive”; in that of `C=Cc1c(C)c2cc3[nH]c(cc4nc(cc5nc(cc1[nH]2)C(C)=C5CCC(=O)O)C(CCC(=O)O)=C4C)c(C)c3C=C`, “inactive”.
For `CCN(CC)CC(=O)Nc1c(C)cccc1C(=O)OC`, the Potency entry was “inactive”.
On to `c1ccc2[nH]c(-c3cscn3)nc2c1`, for which the Potency result was “inactive”.
On the same count and under the same terms, the same measure for `CCNC(=O)NCCCOc1cccc(CN2CCCCC2)c1`: “inactive”; for `CCOC(=O)c1ccc(NC(=O)CN2CCCCC2)cc1`: “inactive”.
Consider `CC(C(=O)O)c1ccc2c(c1)Cc1cccnc1O2` (stereo not drawn), for which the Potency entry was “inactive”.
The same measure, in the same setting: the same measure for `Nc1ccc(C(=O)NCC(=O)O)cc1`: “inactive”.
Turning to `C/C(=C(\CCOP(=O)(O)O)SC(=O)c1ccccc1)N(C=O)Cc1cnc(C)nc1N`, the outcome was “inactive [at 5.34 µM]”.
In the case of `CNC(=O)c1c(I)c(NC(=O)CCCCC(=O)Nc2c(I)c(C(=O)O)c(I)c(C(=O)NC)c2I)c(I)c(C(=O)O)c1I`, the Potency entry is “inactive”.
The same measure, in the same setting: in the case of `OCC(CO)N[C@H]1C[C@](O)(CO)[C@@H](O)[C@H](O)[C@H]1O` it was “inactive”.
On to `C[C@H]1NCc2cc(-c3ccc4c(=O)c(C(=O)O)cn(C5CC5)c4c3OC(F)F)ccc21`, for which the Potency result is “inactive”.
On the same count and under the same terms, the same measure for `COc1cccc(N(C)C(=S)Oc2ccc3c(c2)CCCC3)n1`: “inactive”; for `NC(CSCC(=O)O)C(=O)O` (stereo not drawn): “inactive”; for `CC1(C)O[C@@H]2C[C@H]3[C@@H]4CCC5=CC(=O)CC[C@]5(C)[C@@]4(F)[C@@H](O)C[C@]3(C)[C@]2(C(=O)CCl)O1`: “inactive”.
On the same count and under the same terms, in the case of `CCC(=O)c1ccc(O)cc1` it was “inactive”.

For the origin of these results see PubChem BioAssay (NCATS).
